About 83,000 compounds went through this panel and 20% of them were active in at least one assay; those are over-represented in the sample as a whole.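 48-hour exposure, single concentration, 96-well plates; percent growth endpoint where 0 means no net growth. Active: below 10.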 A number with no mark means an inactive call. Active and inactive are the calls of the source.
Columns and labels:
Assay in all cases: NCI-60 one-dose screen, 48 h (100 = growth as untreated, 0 = no growth, -100 = all killed)
Details in all cases: 10 µM unless noted
[1] = tested on: NCI-H23 lung
[2] = tested on: NCI-H226 lung
[3] = tested on: NCI-H322M lung
[4] = tested on: HOP-62 NSCLC
[5] = tested on: NCI-H460 lung
[6] = tested on: HOP-92 NSCLC
[7] = tested on: NCI-H522 lung
[8] = tested on: A549/ATCC NSCLC
[9] = tested on: 786-0 renal
[10] = tested on: COLO 205 colon

Compound	growth [1] [%]	growth [2] [%]	growth [3]	growth [4] [%]	growth [5]	growth [6]	growth [7]	growth [8]	growth [9]	growth [10]
CCN1CCN(CCNc2nccc(-c3c(-c4cccc(OC)c4)nc4occn34)n2)S1(=O)=O	105	92.2	111%	129	96.7%	84.5%	89.5%	101%	113%	42.6%
O=S(=O)(Nc1ccc(-n2cnc3cc(-c4ccc(O)cc4)ccc32)cc1)c1ccccc1	99.8	92.1	93%	102	95.1%	130%	50.8%	77.2%	101%	136%
COc1cccc(-c2ccc3c(c2)NC(=O)/C3=C\c2ccc[nH]2)c1	31.4	50.5	45.2%	62.7	11.5%	93.5%	10.4%	57.1%	48.1%	30%
NC(=O)Nc1ccc(-n2cnc3cc(-c4ccc(O)cc4)ccc32)cc1	103	110	101%	104	102%	149%	73.3%	96.8%	109%	-20.8% (active)
OCc1cnccc1NCCCOc1ccccc1	97.7	92.9	100%	99.9	106%	90.5%	100%	93.2%	101%	123%
COc1cc(/C=C/C(=O)c2nc3cc(F)ccc3nc2C)cc(OC)c1OC	64.6	103	102%	106	53.5%	48.9%	70.3%	65%	75.7%	82%
NS(=O)(=O)c1ccc(CCn2c(SCC(=O)c3ccc(Cl)cc3)nc3ccccc3c2=O)cc1	95.2	104	96.3%	96.1	105%	109%	96.7%	103%	92.4%	113%
C=C1C(=O)O[C@H]2[C@H]1CC/C(CNC(=O)C(C)c1ccc(CC(C)C)cc1)=C\CC[C@@]1(C)O[C@@H]21 (stereo not given in full)	51.4	75.1	72.3%	60	36.2%	-19.1% (active)	7.53% (active)	42.2%	-86% (active)	-34.8% (active)
CCC(CC)NCC(C)(C)O	97.7	109	94%	119	103%	105%	105%	102%	107%	120%
CC1(C)CC[C@]23CC[C@]4(C)[C@H](CC[C@@H]5[C@@]6(C)CCCNC(C)(C)[C@@H]6CC[C@]54C)[C@H]2[C@H]1OC3	41.2	34.8	-21.4% (active)	27.7	-60.6% (active)	-37.2% (active)	9.35% (active)	-45.6% (active)	-96.2% (active)	-68.2% (active)
O=C1Nc2cc(-c3cccc([N+](=O)[O-])c3)ccc2/C1=C/c1ccc[nH]1	48.4	50.6	58.3%	76.4	47.6%	72.5%	78.3%	101%	107%	85.9%
COc1ccc(C/C(C)=C(/c2ccc(OCCCN(C)C)cc2)c2ccc(OC(C)=O)cc2)cc1	80.7	98	94.5%	83.2	73.1%	64.5%	95.5%	74.3%	63.2%	50.1%
O=C(c1nnc(Nc2ccccc2Br)o1)c1c[nH]c2ccccc12	88.1	85.6	94.6%	79.2	99.2%	97.9%	98.2%	88.2%	103%	98.9%

— PubChem BioAssay (NCI)
